Measurements taken from paper PMC5540273 (PLoS ONE, 2017).

Assays:
Settings in all cases: concentration: 1 μM,replicates: in singlicate; n = 1
TNNI3K = test system: TNNI3K
TRKA = test system: T1, TRKA
T1 construct: gene NTRK1

TRKB = test system: TRKB
TRKC = test system: T2, TRKC
T2 construct: gene NTRK3

TRPM6 = test system: TRPM6
TSSK1B = test system: TSSK1B
TSSK3 = test system: TSSK3
TTK = test system: TTK
TXK = test system: TXK
[1] = test system: TYK2(JH1domain-catalytic)
[2] = test system: TYK2(JH2domain-pseudokinase)
TYRO3 = test system: TYRO3
ULK1 = test system: ULK1
ULK2 = test system: ULK2
ULK3 = test system: ULK3
VEGFR2 = test system: T3, VEGFR2
T3 construct: gene KDR

VPS34 = test system: T4, VPS34
T4 construct: gene PIK3C3

VRK2 = test system: VRK2
WEE1 = test system: WEE1
WEE2 = test system: WEE2
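Note: KINOMEscan kinase panel screen.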

| Structure (SMILES) | %Inh (TNNI3K) [%] | %Inh (TRKA) [%] | %Inh (TRKB) [%] | %Inh (TRKC) [%] | %Inh (TRPM6) [%] | %Inh (TSSK1B) [%] | %Inh (TSSK3) [%] | %Inh (TTK) [%] | %Inh (TXK) [%] | %Inh [1] [%] | %Inh [2] [%] | %Inh (TYRO3) [%] | %Inh (ULK1) [%] | %Inh (ULK2) [%] | %Inh (ULK3) [%] | %Inh (VEGFR2) [%] | %Inh (VPS34) [%] | %Inh (VRK2) [%] | %Inh (WEE1) [%] | %Inh (WEE2) [%] |
| --- | --- | --- | --- | --- | --- | --- | --- | --- | --- | --- | --- | --- | --- | --- | --- | --- | --- | --- | --- | --- |
| COC(=O)c1cccc(NC(=O)NC2CCN(c3ccnc(Nc4cc(OC)c(OC)c(OC)c4)n3)C2)c1 (stereo not shown) [GSK1379767] | 0 | 97.1 | 81 | 95.6 | 0 | 9 | 13 | 0 | 0 | 40 | 18 | 0 | 0 | 0 | 58 | 15 | 0 | 25 | 8 | 0 |
| Cl.c1ccc(Oc2ccc(Nc3ccnc4cc(-c5ccc(CN6CCNCC6)o5)ccc34)cc2)nc1 [GW567142] | 0 | 98.7 | 0 | 15 | 50 | 0 | 5 | 0 | 11 | 3 | 10 | 0 | 0 | 16 | 0 | 25 | 0 | 0 | 8 | 0 |
| c1ccc(Oc2ccc(Nc3ccnc4ccc(-c5ccccn5)cc34)cc2)cc1 [GW407034] | 0 | 0 | 15 | 9 | 27 | 27 | 19 | 1 | 27 | 7 | 15 | 0 | 49 | 0 | 5 | 0 | 0 | 0 | 15 | 0 |
| Cn1ccc2ncnc(Oc3ccc(NC(=O)Nc4cc(C(C)(C)C)on4)c(Cl)c3)c21 | 90.7 | 96.1 | 96.4 | 99.1 | 0 | 0 | 3 | 2 | 0 | 7 | 26 | 28 | 8 | 11 | 16 | 97.5 | 16 | 19 | 0 | 23 |
| COc1ccc(Nc2nccc(N3CCC(NC(=O)c4cccc(C#N)c4)C3)n2)cc1 (stereo not shown) [GSK1379730] | 0 | 40 | 14 | 43 | 0 | 0 | 12 | 0 | 41 | 44 | 18 | 0 | 0 | 0 | 10 | 0 | 46 | 0 | 0 | 6 |
| Cc1n[nH]c2cc(Nc3ccnc(Nc4cccc(CN5CCOCC5)c4)n3)ccc12 [GW682569] | 17 | 100 | 60 | 45 | 43 | 0 | 12 | 37 | 60 | 95.9 | 99.2 | 0 | 1 | 0 | 55 | 45 | 18 | 27 | 10 | 0 |
| CCNCC(Cc1ccccc1)NC(=O)c1cc(Br)c(-c2ccnc3[nH]ccc23)s1.Cl.Cl (stereo not shown) [GSK1383280] | 11 | 90 | 77 | 50 | 8 | 60 | 13 | 67 | 0 | 46 | 10 | 0 | 0 | 0 | 8 | 36 | 0 | 0 | 0 | 7 |
| COC(=O)Nc1nc2cc(Oc3ccc(NC(=O)Nc4cc(C(F)(F)F)ccc4Cl)cc3)ccc2[nH]1.Cl [GW697465] | 88 | 100 | 99.7 | 99.8 | 0 | 0 | 10 | 1 | 0 | 14 | 30 | 3 | 17 | 0 | 10 | 64 | 35 | 4 | 8 | 11 |
| Cl.Nc1n[nH]c2cc(-c3ccccn3)ccc12 [GSK2189892] | 0 | 23 | 0 | 0 | 0 | 0 | 8 | 14 | 0 | 0 | 0 | 0 | 50 | 47 | 0 | 0 | 10 | 0 | 4 | 0 |
| Cl.Cl.NC[C@H](CC1CCCCC1)NC(=O)c1ccc(-c2ccnc3[nH]ccc23)s1 [GSK1581428] | 0 | 77 | 26 | 54 | 7 | 84 | 25 | 41 | 0 | 29 | 0 | 0 | 31 | 0 | 13 | 0 | 9 | 26 | 8 | 30 |
| Cc1ccc(CC(=O)N2CCc3cc(-c4cn(C)c5ncnc(N)c45)ccc32)cc1 [GSK2634758] | 0 | 10 | 34 | 29 | 5 | 6 | 13 | 0 | 8 | 0 | 17 | 0 | 11 | 35 | 6 | 0 | 0 | 19 | 0 | 0 |
| O=C(Nc1ccc(Oc2ccc3nc(NC(=O)C4CC4)cn3n2)c(F)c1)c1cccn(-c2ccccc2)c1=O | 12 | 87 | 80 | 20 | 0 | 0 | 0 | 10 | 69 | 0 | 0 | 74 | 0 | 0 | 0 | 98.2 | 44 | 0 | 14 | 0 |
| CN1CCN(CCNc2nc3cc(Oc4ccc(NC(=O)Nc5cc(C(F)(F)F)ccc5F)cc4)ccc3[nH]2)CC1.Cl.Cl [GW768504] | 0 | 0 | 0 | 0 | 0 | 8 | 0 | 41 | 0 | 0 | 0 | 0 | 0 | 0 | 0 | 58 | 17 | 0 | 8 | 2 |
| CN(c1ccc2c(c1)nc(NCc1ccc(F)cc1)n2C)c1ccnc(Nc2ccc(CS(C)(=O)=O)cc2)n1.Cl [GW813244] | 11 | 0 | 7 | 0 | 24 | 0 | 4 | 0 | 80 | 36 | 12 | 4 | 28 | 13 | 21 | 98.3 | 30 | 6 | 0 | 7 |
